# Measurements taken from PubChem BioAssay (NCI).
# The panel holds about 79,000 compounds, 15% with a hit somewhere; the sample as a whole holds those more often. Unmarked numbers belong to inactive results. Activity calls are given as the source filed them. Rule as the data show it: active = growth inhibition above about 70%; inactive = the rest.
# How the values were obtained:
# [1] = NCI Yeast Anticancer Drug Screen. Data for the rad52 strain (AID 147);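 also: 0% = growth of vehicle-treated control cultures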; conditions: S. cerevisiae rad52 mutant growth inhibition, hits give high values
# Method in brief: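 Read-out: growth inhibition versus vehicle-treated controls. Cells were a DNA repair-deficient yeast strain treated with compounds.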
# [2] = NCI Yeast Anticancer Drug Screen. Data for the wt1 strain (AID 149);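 also: 0% = growth of vehicle-treated wt1 cultures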; conditions: S. cerevisiae wt1 strain (SPY 50644) growth inhibition, hits give high values
# Method in brief: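 wt1 yeast, compound-treated; % growth inhibition vs vehicle control.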
# [3] = NCI Yeast Anticancer Drug Screen. Data for the rad50EPP+ strain (AID 151);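 also: 0% = growth of vehicle-treated control cultures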; conditions: S. cerevisiae rad50 mutant strain, hits give high values
# Method in brief: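 Growth inhibition read against vehicle controls in rad50EPP+ yeast, a strain altered in DNA damage repair, after compound exposure.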
# [4] = NCI Yeast Anticancer Drug Screen. Data for the rad50 strain (AID 155);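 also: 0% = growth of vehicle-only cultures of the same strain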; conditions: S. cerevisiae rad50 strain growth inhibition, hits give high values
# Method in brief: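 Genetically altered yeast (DNA repair pathway); compound treatment; growth inhibition vs vehicle ctrl.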
# [5] = NCI Yeast Anticancer Drug Screen. Data for the mec2-1 strain (AID 157); conditions: S. cerevisiae mec2-1 strain, hits give high values
# Method in brief: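 Yeast mec2-1 mutant treated with compound. Readout: growth inhibition vs vehicle controls.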
# [6] = NCI Yeast Anticancer Drug Screen. Data for the rad14 strain (AID 159);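 also: 0% = growth of vehicle-treated control cultures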; conditions: S. cerevisiae rad14 strain growth inhibition, hits give high values
# Method in brief: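 Test compounds were applied to a repair-deficient yeast strain. Its growth was then compared with that of cultures given vehicle alone, and inhibition was expressed relative to those controls.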
# [7] = NCI Yeast Anticancer Drug Screen. Data for the sgs1 mgt1 strain (AID 161);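 also: 0% = growth of cultures given vehicle only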; conditions: S. cerevisiae sgs1 mgt1 strain, hits give high values
# Method in brief: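 Read-out: growth inhibition vs vehicle controls. Cells: mutant yeast strain deficient in DNA damage repair.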
# [8] = NCI Yeast Anticancer Drug Screen. Data for the CLN2oe strain (AID 163);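 also: 0% = growth of vehicle-only control cultures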; conditions: S. cerevisiae CLN2oe strain, hits give high values
# Method in brief: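 Read-out: yeast growth inhibition, expressed relative to vehicle-only controls. The strain bears an engineered cell-cycle alteration.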
# [9] = NCI Yeast Anticancer Drug Screen. Data for the cln2 rad14 strain (AID 165);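 also: 0% = growth equal to vehicle treated cultures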; conditions: S. cerevisiae cln2 rad14 strain, hits give high values
# Method in brief: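 cln2 rad14 yeast strain; compound exposure; growth inhibition read vs vehicle controls.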
# [10] = NCI Yeast Anticancer Drug Screen. Data for the bub3 strain (AID 167); conditions: S. cerevisiae bub3 mutant strain, hits give high values
# Method in brief: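 Yeast carrying a defined mutation is treated with each compound, and growth is compared with that of vehicle-exposed cells to give inhibition.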
# [11] = NCI Yeast Anticancer Drug Screen. Data for the wt2 strain (AID 169);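 also: 0% = growth of vehicle-treated yeast cultures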; conditions: S. cerevisiae wt2 strain growth inhibition, hits give high values
# Method in brief: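 Read-out: growth inhibition versus vehicle-treated control cultures after compound exposure of the yeast strain.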
# [12] = NCI Yeast Anticancer Drug Screen. Data for the mlh1 strain (AID 171);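 also: 0% = growth of vehicle-treated control cultures of the same strain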; conditions: S. cerevisiae mlh1 strain growth inhibition, hits give high values
# Method in brief: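 Read-out: growth inhibition versus vehicle controls. Strain: engineered yeast with a defined DNA repair or cell cycle defect, compound-treated.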
# [13] = NCI Yeast Anticancer Drug Screen. Data for the sgs1 strain (AID 173);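 also: 0% = growth of vehicle-only control cultures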; conditions: S. cerevisiae sgs1 mutant, hits give high values
# Method in brief: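 Read-out: yeast growth inhibition relative to vehicle controls, following compound exposure of a strain with a defined DNA repair/cell cycle alteration.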
# [14] = NCI Yeast Anticancer Drug Screen. Data for the mlh1 rad18 strain (AID 175); conditions: S. cerevisiae mlh1 rad18 strain growth inhibition, hits give high values
# Method in brief: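 Yeast w/ defined DNA-repair lesions; compound exposure; growth vs vehicle controls → % inhibition.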
# [15] = NCI Yeast Anticancer Drug Screen. Data for the rad18 strain (AID 177); conditions: S. cerevisiae rad18 mutant growth inhibition, hits give high values
# Method in brief: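 Readout: growth inhibition vs vehicle controls. Cells: genetically altered yeast strain, DNA repair defect.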
# [16] = at 5.0 µM (retest, dose inferred, filed as 0.5)
# [17] = at 50.0 µM (retest, dose inferred, filed as 5.0)
structure (smiles),measurement,setting,value
CCCCCCCCCCCCCCCCCC(=O)NCCCN(C)C,growth inhibition,[1]; at 1.2 µM,-47%
same,growth inhibition,[1]; at 3.7 µM,-39%
same,growth inhibition,[1]; at 11.0 µM,-44%
same,growth inhibition,[1]; at 33.0 µM,97% (active)
same,growth inhibition,[1]; at 100.0 µM,97% (active)
same,growth inhibition,[2]; at 1.2 µM,-51%
same,growth inhibition,[2]; at 3.7 µM,-58%
same,growth inhibition,[2]; at 11.0 µM,-56%
same,growth inhibition,[2]; at 33.0 µM,98% (active)
same,growth inhibition,[2]; at 100.0 µM,97% (active)
same,growth inhibition,[3]; at 1.2 µM,-37%
same,growth inhibition,[3]; at 3.7 µM,-43%
same,growth inhibition,[3]; at 11.0 µM,33%
same,growth inhibition,[3]; at 33.0 µM,96% (active)
same,growth inhibition,[3]; at 100.0 µM,96% (active)
same,growth inhibition,[4]; at 1.2 µM,-27%
same,growth inhibition,[4]; at 3.7 µM,-11%
same,growth inhibition,[4]; [16],33%
same,growth inhibition,[4]; at 11.0 µM,-17%
same,growth inhibition,[4]; at 33.0 µM,94% (active)
same,growth inhibition,[4]; [17],98% (active)
same,growth inhibition,[4]; at 50.0 µM,92.2% (active)
same,growth inhibition,[4]; at 100.0 µM,96% (active)
same,growth inhibition,[5]; at 1.2 µM,-31%
same,growth inhibition,[5]; at 3.7 µM,-31%
same,growth inhibition,[5]; [16],50%
same,growth inhibition,[5]; at 11.0 µM,-45%
same,growth inhibition,[5]; at 33.0 µM,98% (active)
same,growth inhibition,[5]; [17],98% (active)
same,growth inhibition,[5]; at 50.0 µM,93.8% (active)
same,growth inhibition,[5]; at 100.0 µM,98% (active)
same,growth inhibition,[6]; at 1.2 µM,-31%
same,growth inhibition,[6]; at 3.7 µM,-29%
same,growth inhibition,[6]; at 11.0 µM,-40%
same,growth inhibition,[6]; at 33.0 µM,97% (active)
same,growth inhibition,[6]; at 100.0 µM,97% (active)
same,growth inhibition,[7]; [16],-32%
same,growth inhibition,[7]; [17],97% (active)
same,growth inhibition,[7]; at 50.0 µM,93.2% (active)
same,growth inhibition,[8]; at 1.2 µM,-35%
same,growth inhibition,[8]; at 3.7 µM,-37%
same,growth inhibition,[8]; at 11.0 µM,-80%
same,growth inhibition,[8]; at 33.0 µM,97% (active)
same,growth inhibition,[8]; at 100.0 µM,97% (active)
same,growth inhibition,[9]; [16],17%
same,growth inhibition,[9]; [17],97% (active)
same,growth inhibition,[9]; at 50.0 µM,92% (active)
same,growth inhibition,[10]; at 1.2 µM,4%
same,growth inhibition,[10]; at 3.7 µM,6%
same,growth inhibition,[10]; [16],42%
same,growth inhibition,[10]; at 11.0 µM,1%
same,growth inhibition,[10]; at 33.0 µM,98% (active)
same,growth inhibition,[10]; [17],95% (active)
same,growth inhibition,[10]; at 50.0 µM,92.2% (active)
same,growth inhibition,[10]; at 100.0 µM,98% (active)
same,growth inhibition,[11]; at 1.2 µM,-29%
same,growth inhibition,[11]; at 3.7 µM,-27%
same,growth inhibition,[11]; at 11.0 µM,-37%
same,growth inhibition,[11]; at 33.0 µM,97% (active)
same,growth inhibition,[11]; at 100.0 µM,98% (active)
same,growth inhibition,[12]; at 1.2 µM,-21%
same,growth inhibition,[12]; at 3.7 µM,-35%
same,growth inhibition,[12]; at 11.0 µM,-44%
same,growth inhibition,[12]; at 33.0 µM,97% (active)
same,growth inhibition,[12]; at 100.0 µM,97% (active)
same,growth inhibition,[13]; at 1.2 µM,-5%
same,growth inhibition,[13]; at 3.7 µM,-13%
same,growth inhibition,[13]; at 11.0 µM,-13%
same,growth inhibition,[13]; at 33.0 µM,96% (active)
same,growth inhibition,[13]; at 100.0 µM,97% (active)
same,growth inhibition,[14]; [16],36%
same,growth inhibition,[14]; [17],99% (active)
same,growth inhibition,[14]; at 50.0 µM,92.5% (active)
same,growth inhibition,[15]; at 1.2 µM,-32%
same,growth inhibition,[15]; at 3.7 µM,-32%
same,growth inhibition,[15]; at 11.0 µM,-12%
same,growth inhibition,[15]; at 33.0 µM,97% (active)
same,growth inhibition,[15]; at 100.0 µM,97% (active)
